These sequences were tested on PPARg homodimer (NR concentration 180 nM) (assay: PBM binding z-score (relative to random genomic background probes); higher = stronger binding; sequences stand for … in GC…GCGATTGACAGCGTAGAATGAAGG).
How it was run: (§1)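 Binding buffer was PBS pH 7.4 with 2% milk, 0.02% Triton X-100, 1 mM DTT, 0.2 mg/mL BSA and 0.4 mg/ml salmon testes DNA. In it, ligand-free nuclear receptor dimers were incubated 1 h on custom Agilent 4×180K protein-binding microarrays carrying double-stranded probes. Antibodies against each partner (one per run) detected binding, and z-scores were calculated against random background probes after regression normalization of scanned fluorescence.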

| Sequence | PBM binding z-score |
| --- | --- |
| AGTATGAGGTTATTAAGATCAGGGAATTGCGGTC | 1.11 |
| TCTTGTAGATCAACAGGAGGTTTAGAAAGATCGA | 0.11 |
| TCGAGTAGGTTAGTCGGGTCATTCAGCCAACATA | 1.13 |
| CCTCGGAGGAAAACAGGAGGTCAGAGCTGCCAGA | 1.04 |
| CCTACTGGGCCATAGGTCATTGATTCCAATGCTC | 2 |
| CCTAGTTGGACAGGAGGTCACACACCGGATATGA | 3.06 |
| CATAGTTGGTCAGGAGGTCACACACCGGATATGA | 3.84 |
| CCTTACGGGTCACGAGGTAATAGCACGACGAGCG | 4.14 |
| TGGAGTAGGTTACCAATGGGGCATTCAGCTTTCT | 1.1 |
| GCGACTGGGGCAAAGCAGTTTACCATAAGGTTGG | 0.131 |
| CCTTACGGGTCACTGACAGGTTATAACATTTGGA | 2.85 |
| CTCGAAAGGGCGGTTGAGGTGAGTATACGGATAA | 0.247 |
| CTCGAAAGGTCGCTTGAGGTGAGTATACGGATAA | 1.47 |
| CCTACTGGGCCAAAAAGGTCGTTGATGCCGATAA | 0.923 |
| CCGACAGGGGCAAGGTTACCATAACGCACAGCCA | 0.577 |
| CCTAGTTGGTCAGGAGGTCACCCACCGGATATGA | 3.43 |
| GCATATAGGTAATACAAGGTGTAAGTCCGATTGT | 0.475 |
| AACTCTAGGTAACAAGTTCAGTGAAAGAGAGGAC | 0.677 |
| CCTGCTAGGCCATGGTCAGCTAATCTACAGTATG | -0.736 |
| AGTCAAAGTTAATCTAGGTAACGTAAGATATGCT | -0.261 |

| Sequence | PBM binding z-score |
| --- | --- |
| CATACAGGGTCAGCTAGGTCAGAGTAGGGACGGC | 3.26 |
| CCTAGCAGGCCAATCTGGGTCAGTCAAGGCTTGA | -0.0146 |
| ATATGTAGGTTAAGGGTCATTCATGTTGGTTCGC | 3.15 |
| TTACTAAGGTGAGCTGAGGTCGTTGATCCAACTC | 0.306 |
| CAAACTAGGTCAAGGTCAAAGCCGGTTTGTGCCA | 2.93 |
| CCTACTGGTCCAAAAAGGTCATTGATGCCGATAA | 3.82 |
| TCATATACGTAAAAGGTGAAAGTCGGTGTGGTAA | 1.84 |
| ACTAGCAGGCCAAGTTTGGGTTACTCAAACAAAG | -0.611 |
| ATCTCTGGGTAAAGTTCAGTGAAAGATCGATAGA | 1.32 |
| CCTGCTAGGTCAATTGTCAGCTAAAGCAGCTCGC | 0.436 |
| ACTATTAGTTGACTTAGGGCAACCTATACGACGC | 0.623 |
| CGAACTAGGTCTTCCAGGACAGTGAATACATTGA | -0.375 |
| CCTTGCGGGTCACTCCAGGTTATAGCATCGGAGT | 1.54 |
| CCGAGTAGGCTATGGGGCATTCAGGCAACGGTGA | -0.376 |
| CAGCCTAGGTCAGGGCCAGAATAGGAGGAACGTT | 0.276 |
| AGTAAAAGTTCATCTAGGTAACGTAAGATATGCT | 2.75 |
| CATAAAGGGTCAGCTAGGCCAGAGTAGGGACGGC | 2.26 |
| CGAACTAGGTCAAGGACACTGAATCTCCGCACGC | 1.58 |
| GTACCAAGGTGAATAGGTCGTTTATGAGTAGGCG | 1.17 |
| AGTCAAAGTTCAGGACGAGGTAACGCAAAGCACG | 1.73 |

These sequences were tested on PXR:RXRa (NR concentration 270 nM, RXRa partner concentration 90 nM) in the same assay as above.
How it was run: as §1

| Sequence | PBM binding z-score |
| --- | --- |
| AGTATGAGGTTATTAAGATCAGGGAATTGCGGTC | 1.5 |
| TCTTGTAGATCAACAGGAGGTTTAGAAAGATCGA | -0.0955 |
| TCGAGTAGGTTAGTCGGGTCATTCAGCCAACATA | 2.57 |
| CCTCGGAGGAAAACAGGAGGTCAGAGCTGCCAGA | 1.5 |
| CCTACTGGGCCATAGGTCATTGATTCCAATGCTC | 2.1 |
| CCTAGTTGGACAGGAGGTCACACACCGGATATGA | 4.13 |
| CATAGTTGGTCAGGAGGTCACACACCGGATATGA | 4.52 |
| CCTTACGGGTCACGAGGTAATAGCACGACGAGCG | 4.07 |
| TGGAGTAGGTTACCAATGGGGCATTCAGCTTTCT | 0.359 |
| GCGACTGGGGCAAAGCAGTTTACCATAAGGTTGG | 0.655 |
| CCTTACGGGTCACTGACAGGTTATAACATTTGGA | 3.67 |
| CTCGAAAGGGCGGTTGAGGTGAGTATACGGATAA | 0.233 |
| CTCGAAAGGTCGCTTGAGGTGAGTATACGGATAA | 4.26 |
| CCTACTGGGCCAAAAAGGTCGTTGATGCCGATAA | 1.69 |
| CCGACAGGGGCAAGGTTACCATAACGCACAGCCA | 0.585 |
| CCTAGTTGGTCAGGAGGTCACCCACCGGATATGA | 4.07 |
| GCATATAGGTAATACAAGGTGTAAGTCCGATTGT | -0.257 |
| AACTCTAGGTAACAAGTTCAGTGAAAGAGAGGAC | 1.37 |
| CCTGCTAGGCCATGGTCAGCTAATCTACAGTATG | -0.665 |
| AGTCAAAGTTAATCTAGGTAACGTAAGATATGCT | -0.201 |

| Sequence | PBM binding z-score |
| --- | --- |
| CATACAGGGTCAGCTAGGTCAGAGTAGGGACGGC | 3.65 |
| CCTAGCAGGCCAATCTGGGTCAGTCAAGGCTTGA | 0.0599 |
| ATATGTAGGTTAAGGGTCATTCATGTTGGTTCGC | 4.77 |
| TTACTAAGGTGAGCTGAGGTCGTTGATCCAACTC | 5.17 |
| CAAACTAGGTCAAGGTCAAAGCCGGTTTGTGCCA | 4.89 |
| CCTACTGGTCCAAAAAGGTCATTGATGCCGATAA | 5.11 |
| TCATATACGTAAAAGGTGAAAGTCGGTGTGGTAA | 1.35 |
| ACTAGCAGGCCAAGTTTGGGTTACTCAAACAAAG | -0.324 |
| ATCTCTGGGTAAAGTTCAGTGAAAGATCGATAGA | 2.12 |
| CCTGCTAGGTCAATTGTCAGCTAAAGCAGCTCGC | 0.762 |
| ACTATTAGTTGACTTAGGGCAACCTATACGACGC | 0.356 |
| CGAACTAGGTCTTCCAGGACAGTGAATACATTGA | -0.421 |
| CCTTGCGGGTCACTCCAGGTTATAGCATCGGAGT | 4.59 |
| CCGAGTAGGCTATGGGGCATTCAGGCAACGGTGA | -0.862 |
| CAGCCTAGGTCAGGGCCAGAATAGGAGGAACGTT | 0.146 |
| AGTAAAAGTTCATCTAGGTAACGTAAGATATGCT | 4.52 |
| CATAAAGGGTCAGCTAGGCCAGAGTAGGGACGGC | 2.18 |
| CGAACTAGGTCAAGGACACTGAATCTCCGCACGC | 1.44 |
| GTACCAAGGTGAATAGGTCGTTTATGAGTAGGCG | 1 |
| AGTCAAAGTTCAGGACGAGGTAACGCAAAGCACG | 2.72 |

Reference: the supplement of paper PMC6555819
